Screens as filed in PubChem.
Rows were chosen to be rich in hits. Some 7.3% of all compounds tested hit in one or more screens of this group.
HCMV antiviral: human cytomegalovirus inhibition; HFF cells, HCMV-luciferase reporter, 72 h; stronger effect = lower value; activity change, negative = inhibition, % at 57.5 µM; 410,000 tested, 4.5% active; AID 1259415; in the data active = activity change below about -60%; inconclusive = no clear call, values can overlap the other calls; inactive = above about -39%
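Two compound doses tested in HFFs infected with HCMV-luciferase, MOI 1 PFU/cell, 72 h at 37C. Lysate luminescence read with OneGlo; data normalized against buffer-only and 10uM Salinomycin inhibitor controls.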
Vaccinia Venus: vaccinia inhibition (Venus reporter); Vaccinia virus Venus reporter expression, fluorescence; Potency, µM (titrated, usually from 36.5 µM), for inactives: at the top dose activity change, negative = inhibition, hits mostly inhibitors; 330,000 tested, 0.46% active; calls by dose curve; tested in A549 cells; note: potency is the fitted concentration of half-maximal effect; nearly all actives have a fitted effect of over 30% in size
FMDV inh: foot and mouth disease virus antiviral activity; Potency, µM (titrated, usually from 57.9 µM), for the others: at the top dose activity change, negative = inhibition, actives largely listed as inhibitors; AID 1159524; 410,000 tested, 1.2% active; FMDV antiviral cell-based qHTS; calls by dose curve; tested in HEK293T cells; note: read-out not given here; potency is the fitted concentration of half-maximal effect; nearly all actives have a fitted effect of over 45% in size
HCV inhibitor: inhibitors of hepatitis C virus infection; Huh7.5.1 HCVcc-Cre infection, luciferase reporter, 44 h; Potency, µM (titrated, usually from 41.8 µM), for the others: at the top dose activity change, negative = inhibition, actives largely listed as inhibitors; 340,000 tested, 3.4% active; AID 651820; active = well fitted inhibition curve with a large enough effect; inconclusive = small, poorly fitted or top-dose-only effect, or another doubt; inactive = no such curve, though single readings can be large or run the other way; note: potency is the fitted concentration of half-maximal effect
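Infectious HCVcc-Cre (~0.5 moi) was added to cells just after compound, with cells seeded 4 h earlier at 1,000 per well. Luciferase activity after 44 h culture reported infection; substrate was incubated 15 min at room temperature before reading.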
VACV mCherry inh: inhibitors of vaccinia virus infection (mCherry reporter signal) | Vaccinia virus mCherry reporter infection, fluorescence | Potency, µM (doses to about 36.5 µM), without a hit: at the top dose activity change, negative = inhibition, usual class: inhibitors | 310,000 tested, 0.63% active | AID 720579; calls by dose curve; tested in A549 cells; note: potency is the fitted concentration of half-maximal effect; nearly all actives have a fitted effect of over 35% in size
An asterisk follows results filed as active; i = inactive; ? = inconclusive; . = no result shown; [ ] = another dose, or the depositor's remark. % is set by controls: 0 for no effect and ±100 for the full control effect.

SMILES	HCMV antiviral	Vaccinia Venus	FMDV inh	HCV inhibitor	VACV mCherry inh
Cc1c(C(=O)NCc2ccc(Cl)c(Cl)c2)sc(=O)n1Cc1ccc(S(=O)(=O)N(C)C)cc1	-16	-18%	22µM*	.	-6%
CCOc1ccc(NCc2cccn2-c2nnc(N3CCC(C(=O)NCCCN4CCCCC4CC)CC3)s2)cc1 (configuration not stated)	?	.	-7%	?	.
O=C(Nc1ccc2c(c1)OCCO2)c1coc2ccccc2c1=O	-36	-25%	7.9µM*	13%	?
CCCCCCCCCCCCCCC[C@H](O)[C@@H](N)CO	.	-8%[3.33 µM]	-15%[6.7 µM]	.	-17%[3.33 µM]
Cc1cc(Nc2ccccc2)nn1C(=O)c1ccc(Br)cc1	?	-27%	-11%	14µM*	.
CCCNC(=O)c1nnc2n1CCN(C(=O)c1ccc3sccc3c1)C2	-8	.	.	.	.
O=C(c1cccnc1)N1C[C@H]2[C@@H](c3ccccc31)[C@@H](CO)N2C(=O)Nc1ccccc1Cl	0	.	.	.	.
Cc1cc2oc(=O)cc(CN3CCN(S(=O)(=O)c4ccc5c(c4)OCCO5)CC3)c2cc1C	?	.	11%	7.1µM*	.
Cc1onc(-c2ccccc2Cl)c1C(=O)Oc1cc(N)n(S(=O)(=O)c2ccc(F)cc2)n1	31	-26%	32µM*	-25%	?
CCCCNC(=O)c1[nH]c(C2CCNCC2)nc1-c1cccc(C(F)(F)F)c1	-19	-20%	26%	.	?
Cc1c(Cl)cccc1NC(=O)C(=O)NCCc1csc(-c2cccc(F)c2)n1	-10	-2%	12%	.	-10%
CNC(=O)Oc1ccc(-c2cn3cc(C)ccc3n2)cc1	-24	-10%	13µM*	?	-29%
CCN(C(=O)CN1c2ccccc2CC1C)c1c(N)n(Cc2ccccc2)c(=O)[nH]c1=O (configuration not stated)	-64*	10%	-12%	20%	-3%
CSc1nnc(-c2cc3c(s2)-c2ccccc2CC3)o1	176	-13%	0%	2.5µM*	.
Cc1occc1C(=O)N1CCCC(Nc2ccc(F)cc2)C1 (configuration not stated)	23	.	-24%	6%	.
COc1ccc2c(C)cc(SCC(=O)c3ccc4c(c3)OCO4)nc2c1	35	.	-12%	10µM*	.
Cc1cccc(C)c1NC(=O)C1(C)CN(S(C)(=O)=O)CC(=O)N1CCc1c[nH]c2ccccc12 (configuration not stated)	-1	-7%	0%	.	-3%
Cc1ccc(Cl)cc1-c1cc(C(=O)NCc2cc(C(F)(F)F)cc(C(F)(F)F)c2)[nH]n1	-10	?	40µM*	.	-27%
CCOc1ccccc1CNC(=O)c1ccc2c(c1)sc1nc(-c3cccc(OC)c3)cn12	.	-15%	5%	.	-13%
COc1ccc(NC(=S)Nc2nc(CC(=O)Nc3ccccc3OC)cs2)cc1	?	.	22µM*	32µM*	.
CCc1nn2cc(C(=O)c3cc(Cl)ccc3O)cnc2c1-c1ccc(F)cc1	-70*	-6%	?	?	-14%
O=C(CN1C(=O)CCSc2ccccc21)Nc1ccc(C(F)(F)F)cc1	-4	-17%	-30%	.	-5%
CCNc1ncc2nc(-c3ccc(OC)cc3)c(=O)n(Cc3cccc(OC)c3)c2n1	.	.	-3%	.	.
CC1CCN(S(=O)(=O)c2ccc(C(=O)Nc3nnc(C4CC4)o3)cc2)CC1	56	-12%	-5%	?	?
COc1ccc(S(=O)(=O)Nc2ccc(Cc3ccncc3)cc2)cc1OC	-65*	-30%	-17%	?	?
SMILES	HCMV antiviral	Vaccinia Venus	FMDV inh	HCV inhibitor	VACV mCherry inh
CC(C)n1cc(CN2CCCC(C(=O)Nc3cccc(-c4cc5ccccc5[nH]4)c3)C2)cn1 (configuration not stated)	-33	?	?	11µM*	11µM*
CC1(C)CC(=O)C2=C(C1)OC(N)=C(C#N)C2C#Cc1ccccc1 (configuration not stated)	-18	2%	?	2%	-1%
CCOc1ccc(C2=C(C(=O)CC)Sc3nncn3N2C(=O)CC)cc1	-101*	?	?	.	?
COc1ccc(C(=O)N2CCC3(CCCN(c4ncccn4)C3)CC2)cc1	.	.	17%	.	.
CNc1nc(NCc2ccco2)c2ccccc2n1	.	?	.	.	-17%
Cn1nc(C(=O)Nc2ccccc2N2CCCC2)c2ccccc2c1=O	-40	.	?	11µM*	.
Cc1ccc(Nc2nnc(SCC(=O)NCC3CCCO3)s2)cc1 (configuration not stated)	-5	.	-8%	2%	.
Cc1nn(C)c(C)c1CNC(=O)c1cc2n(n1)C(C(F)(F)F)CC(c1cccs1)N2 (configuration not stated)	-69*	-23%	.	?	-19%
S=C(NCC1(c2ccccc2)CCCC1)Nc1ccccc1	-97*	.	0%	10µM*	.
O=C(CN1C(=O)/C(=C/c2ccc(C(F)(F)F)cc2)Sc2ccccc21)NCCCN1CCOCC1	-39	.	-10%	11µM*	.
COc1ccc(-c2nc3scc(CCNS(=O)(=O)c4cccs4)n3n2)cc1	?	-12%	6%	.	-9%
Cc1ccccc1CCNC(=O)c1cc2cc(S(=O)(=O)N3CCCCC3)ccc2n1C	-3	-25%	?	.	-29%
N=c1n(CCN2CCCCC2)c2ccccc2n1CC(O)c1ccco1 (configuration not stated)	-67*	-18%	-6%	?	-28%
COc1ccc(C(C)(C)C)cc1S(=O)(=O)n1ccnc1C	-70*	5%	46%	-30%	-9%
COc1ccccc1-c1cc(C(F)(F)F)nc(S(=O)(=O)CCCC(=O)Nc2cc(Br)ccc2O)n1	55	-5%	18%	.	-12%
COc1cccc(C(=O)N2CCCC(c3nc(-c4cccs4)no3)C2)c1 (configuration not stated)	-103*	.	-2%	-21%	.
CCCCn1c(=O)[nH]c(=O)c2c1nc(-c1ccc(OC)c(Br)c1)n2CC(C)C	20	?	-5%	10µM*	?
C=CCN1CC(COCCCC)Oc2ccc(Cl)cc2S1(=O)=O (configuration not stated)	-31	.	.	.	.
O=C(CNC(=O)c1cccnc1)c1ccc(F)cc1	.	-7%	.	.	-16%
CCCNc1ncnc2nc[nH]c12	-30	-11%	-11%	0%	1%
COc1cccc(C2CC(=O)Nc3c2c(=O)nc2c(C)cccn32)c1 (configuration not stated)	-20	5%	-15%	.	1%
CCOc1cccc(CC(=O)N2CCc3c([nH]c4ccc(OC)cc34)C2c2ccc(F)cc2)c1OCC (configuration not stated)	-15	3%	-13%	.	7%
Cc1ccc(Nc2nc(-c3c(C)nc4ccccn34)cs2)cc1	-101*	10µM*	25µM*	?	?
CCC(=O)C1=C(c2cccc([N+](=O)[O-])c2)N(C(=O)CC)n2c(nnc2C2CCCCC2)S1	-99*	?	0%	.	?
